# Measurements: article PMC4102417
# Test system: murine 3T3 fibroblasts
# Experiment: primary screen, percent viability or growth; higher = less effect of the substance
# Description: Similarly, for measuring the cytotoxicity concentration (CC50) for 3T3 fibroblast cells, cultures were incubated with drugs for 72 hours and developed using Alamar Blue (Alamar Biosciences Inc, Sacramento, CA) as previously described.
row,SMILES,Mammalian (3T3) cell % growth at 10 uM
1,CCN(CC)CCCC(C)Nc1c2ccc(Cl)cc2nc2ccc(OC)cc12.Cl.Cl (stereo not shown),5.3%
2,Clc1ccc2c(c1)C(N1CCNCC1)=Nc1ccccc1O2,98%
3,Nc1nc(=S)c2[nH]cnc2[nH]1,98.3%
4,COC(=O)CC[C@@H](C)[C@H]1CC[C@H]2[C@@H]3CC[C@@H]4C[C@H](O)CC[C@]4(C)[C@H]3C[C@H](O)[C@]12C,100%
5,Cc1coc2c1C(=O)C(=O)c1c-2ccc2c1CCCC2(C)C,44.3%
6,O=c1cc(-c2ccc(O)cc2)oc2cc(O)cc(O)c12,73.6%
7,CC1OC(OC2C(OC3CCC4(C)C(CCC5(C)C4CC=C4C6CC(C)(C)CCC6(C(=O)O)CCC45C)C3(C)CO)OCC(O)C2O)C(O)C(O)C1O (stereo not shown),6.8%
8,CCOc1ccc(Cc2nccc3cc(OCC)c(OCC)cc23)cc1OCC,95.1%
9,CC1OC(=O)C(C(C)C)NC(=O)C(C(C)C)OC(=O)C(C(C)C)NC(=O)C(C)OC(=O)C(C(C)C)NC(=O)C(C(C)C)OC(=O)C(C(C)C)NC(=O)C(C)OC(=O)C(C(C)C)NC(=O)C(C(C)C)OC(=O)C(C(C)C)NC1=O (stereo not shown),16.4%
10,C=CC(C1=CC(=O)C(OC)=CC1=O)c1ccc(O)cc1 (stereo not shown),94.8%
11,CCC(=C(c1ccccc1)c1ccc(OCCN(C)C)cc1)c1ccccc1,97%
12,Cl.NCC(=O)c1ccccc1,85.5%
13,COC(=O)CCC(C)C1CCC2C3C(O)CC4CC(O)CCC4(C)C3CC(O)C12C (stereo not shown),81%
14,C=CC(C)(O)CCC1C(=C)CCC2C(C)(CO)CCCC12C (stereo not shown),86.1%
15,COc1cc(O)c2c(c1)C(=O)c1cc(C)cc(O)c1C2=O,96.8%
16,O=c1c(O)c(-c2ccc(O)c(O)c2)oc2c(O[C@@H]3O[C@H](CO)[C@@H](O)[C@H](O)[C@H]3O)c(O)cc(O)c12,100%
17,CC(C)CCCC(C)C1CCC2C3CC(=O)C4CC(O)CCC4(C)C3CCC12C (stereo not shown),100%
18,CC(C)C(C)/C=C/C(C)C1CCC2C3=CC=C4CC(O)CCC4(C)C3CCC21C (stereo not shown),99.6%
19,Cl.Cl.O=C1c2c(O)ccc(O)c2C(=O)c2c(NCCNCCO)ccc(NCCNCCO)c21,14%
20,CCOC(=O)C1=C(COCCN)NC(C)=C(C(=O)OC)C1c1ccccc1Cl.O=S(=O)(O)c1ccccc1 (stereo not shown),100%

row,SMILES,Mammalian (3T3) cell % growth at 10 uM
1,CN(C)CCCN1c2ccccc2Sc2ccccc21.Cl,98.7%
2,CC(=O)Oc1ccc(/C=C/c2cc(OC(C)=O)cc(OC(C)=O)c2)cc1,31.6%
3,C=CC(C1=CC(=O)C(OC)=CC1=O)c1ccccc1 (stereo not shown),0.9%
4,CCC1(O)CC2CN(CCc3c([nH]c4ccccc34)C(C(=O)OC)(c3cc4c(cc3OC)N(C)C3C(O)(C(=O)OC)C(OC(C)=O)C5(CC)C=CCN6CCC43C65)C2)C1.O=S(=O)(O)O (stereo not shown),36.2%
5,CC(=O)O[C@]1(C(C)=O)CC[C@H]2[C@@H]3C=C(Cl)C4=CC(=O)CC[C@]4(C)[C@H]3CC[C@@]21C,97.4%
6,O=C(/C=C(/O)c1ccccc1)c1ccccc1O,100%
7,CC1=CC(=O)C2C(C)(C)CCCC2(C)C1(O)CCc1ccoc1 (stereo not shown),75.8%
8,CC[C@@H](C(=O)[C@@H](C)[C@@H](O)[C@H](C)CCc1ccc(C)c(O)c1C(=O)O)[C@H]1O[C@](CC)([C@H]2CC[C@](O)(CC)[C@H](C)O2)C[C@@H]1C,50.1%
9,COc1ccc2c(c1)OC/C(=C/c1ccc(OC)c(O)c1)C2=O,8.8%
10,COc1cc2ccc(=O)oc2c(O)c1O,100%
11,O=c1[nH]c(=O)n([C@H]2C[C@H](O)[C@@H](CO)O2)cc1F,86.2%
12,C=C1C2CCC3(C)C(c4ccoc4)OC(=O)CC13OC1CC(OC(C)=O)C(C)(C)C(CC(=O)OC)C12C (stereo not shown),84.1%
13,O=c1cc(-c2cc(O)c(O)c(O)c2)oc2cc(O)cc(O)c12,100%
14,CCCOc1ccc2nc(NC(=O)OC)[nH]c2c1,52.8%
15,Cl.Fc1ccc(C2CCNCC2COc2ccc3c(c2)OCO3)cc1 (stereo not shown),100%
16,OCCN1CCN(CCCN2c3ccccc3Sc3ccc(C(F)(F)F)cc32)CC1,100%
17,C[C@@H]1[C@H](O)[C@@H](C)/C=C/C=C/C=C/C=C/C=C/C=C/C=C/[C@H](O[C@@H]2O[C@H](C)[C@@H](O)[C@H](N)[C@@H]2O)C[C@@H]2O[C@](O)(C[C@@H](O)C[C@@H](O)[C@H](O)CC[C@@H](O)C[C@@H](O)CC(=O)O[C@H]1C)C[C@H](O)[C@H]2C(=O)O,89.7%
18,O=C(/C=C/c1ccc(O)c(O)c1)OCCc1ccccc1,1.4%
19,CN1CCC(=C2c3ccccc3Sc3ccccc32)CC1,98.5%
20,CNc1ccccc1C(=O)N1CCc2c([nH]c3ccccc23)C1=O,75.7%
